Experimental data published in PubChem BioAssay (NCI).
The panel holds about 83,000 compounds, 20% with a hit somewhere; the sample as a whole holds those more often.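 96-well plates, one dose, 48 hours. Percent growth reported; active if below 10.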 Activity calls are given as the source filed them.

Tests used:
Experiment in all cases: NCI-60 one-dose screen, 48 h (100 = growth as untreated, 0 = no growth, -100 = all killed)
Settings in all cases: 10 µM unless noted
SR leukemia = tested on: SR leukemia
RPMI-8226 leukemia = tested on: RPMI-8226 leukemia
OVCAR-8 ovarian = tested on: OVCAR-8 ovarian
OVCAR-5 ovarian = tested on: OVCAR-5 ovarian
OVCAR-4 ovarian = tested on: OVCAR-4 ovarian
SK-OV-3 ovarian = tested on: SK-OV-3 ovarian
IGROV1 ovarian = tested on: IGROV1 ovarian
OVCAR-3 ovarian = tested on: OVCAR-3 ovarian
HS 578T breast = tested on: HS 578T breast
NCI/ADR-RES ovarian = tested on: NCI/ADR-RES ovarian

Measured: growth

C=C1C(=O)O[C@@H]2C[C@@H](C)/C=C\C(=O)[C@](C)(OC(C)=O)C[C@H](OC(=O)/C(C)=C\C)[C@@H]12
inactive: OVCAR-4 ovarian 18.2% | SK-OV-3 ovarian 80.7% | HS 578T breast 19.1% | NCI/ADR-RES ovarian 10.5%
active: SR leukemia 3.84% | RPMI-8226 leukemia -12.6% | OVCAR-8 ovarian -16.1% | OVCAR-5 ovarian -29.5% | IGROV1 ovarian -19.7% | OVCAR-3 ovarian -23.3%

c1ccc(-c2n(Cc3ccc4ccccc4c3)c3c4ccccc4c4ccccc4c3[n+]2Cc2ccc3ccccc3c2)cc1
active: SR leukemia -44.4% | RPMI-8226 leukemia -35.1% | OVCAR-8 ovarian -69.1% | OVCAR-5 ovarian -90.3% | OVCAR-4 ovarian -73.4% | SK-OV-3 ovarian -84.5% | IGROV1 ovarian -74.7% | OVCAR-3 ovarian -90.8% | HS 578T breast -42.9% | NCI/ADR-RES ovarian -4.33%

C/C(=C(/C)C1CC1CCN(C(=O)c1ccccn1)S(=O)(=O)c1ccc(C)cc1)C1CCCCC1 (stereo not given)
inactive: SR leukemia 105% | RPMI-8226 leukemia 92.2% | OVCAR-8 ovarian 96.8% | OVCAR-5 ovarian 93.1% | OVCAR-4 ovarian 83.8% | SK-OV-3 ovarian 101% | IGROV1 ovarian 103% | OVCAR-3 ovarian 108% | HS 578T breast 102% | NCI/ADR-RES ovarian 81.9%

O=C(CCCCCCN1CC(=O)N2[C@@H](c3ccccc3)c3[nH]c4ccccc4c3C[C@H]2C1=O)NO
inactive: SR leukemia 37.2% | RPMI-8226 leukemia 26.7% | OVCAR-8 ovarian 39.6% | OVCAR-5 ovarian 58% | OVCAR-4 ovarian 65.6% | SK-OV-3 ovarian 70.1% | IGROV1 ovarian 60.6% | OVCAR-3 ovarian 55.5% | HS 578T breast 68.8% | NCI/ADR-RES ovarian 77.9%

NNC(=O)c1sc2nc(-c3cnccn3)cc(-c3cccs3)c2c1N
inactive: SR leukemia 86.5% | RPMI-8226 leukemia 107% | OVCAR-8 ovarian 93.8% | OVCAR-5 ovarian 99.1% | OVCAR-4 ovarian 74.4% | SK-OV-3 ovarian 92.1% | IGROV1 ovarian 89.5% | OVCAR-3 ovarian 84.5% | HS 578T breast 119% | NCI/ADR-RES ovarian 105%

CCOC(=O)c1c(NCC(=O)Nc2cccc(Cl)c2)sc2c1CCCC2
inactive: SR leukemia 69.4% | RPMI-8226 leukemia 78.6% | OVCAR-8 ovarian 87.7% | OVCAR-5 ovarian 94.5% | OVCAR-4 ovarian 80.3% | SK-OV-3 ovarian 84.2% | IGROV1 ovarian 50.6% | OVCAR-3 ovarian 82.8% | HS 578T breast 77.4% | NCI/ADR-RES ovarian 81.6%

CN1C(=O)N(C)C2Nn3c(s/c(=C\c4ccccn4)c3=O)=NC21 (stereo not given)
inactive: SR leukemia 109% | RPMI-8226 leukemia 105% | OVCAR-8 ovarian 101% | OVCAR-5 ovarian 104% | OVCAR-4 ovarian 104% | SK-OV-3 ovarian 114% | IGROV1 ovarian 98.3% | OVCAR-3 ovarian 106% | HS 578T breast 113% | NCI/ADR-RES ovarian 103%

CC[C@H](C)[C@H]1NC(=O)[C@@H]([C@H](O)C(C)C)NC(=O)[C@@H](C)N(C)C(=O)[C@H](C)N(C)C(=O)[C@H](CC(C)C)NC(=O)[C@H](CC(C)C)N(C)C(=O)[C@H](C)N(C)C1=O
active: SR leukemia 5.76% | RPMI-8226 leukemia -13.8% | OVCAR-8 ovarian 4.14% | OVCAR-5 ovarian 6.87% | OVCAR-4 ovarian 8.31% | SK-OV-3 ovarian -9.12% | OVCAR-3 ovarian 6.47% | HS 578T breast 5.82%
inactive: IGROV1 ovarian 10.5% | NCI/ADR-RES ovarian 11.4%

CCOC(=O)c1c(NCC(=O)Nc2ccc(Br)cc2)sc2c1CCCC2
inactive: SR leukemia 43.8% | RPMI-8226 leukemia 27% | OVCAR-8 ovarian 36.5% | OVCAR-5 ovarian 27.2% | OVCAR-4 ovarian 35.5% | SK-OV-3 ovarian 66.9% | IGROV1 ovarian 22% | OVCAR-3 ovarian 10.3% | HS 578T breast 57.5% | NCI/ADR-RES ovarian 25.2%

O=C1c2c(O)cc(O)cc2O[C@@H](c2ccc(O)cc2)[C@@H]1c1c(O)cc(O)c2c(=O)cc(-c3ccc(O)c(O)c3)oc12
inactive: SR leukemia 103% | RPMI-8226 leukemia 100% | OVCAR-8 ovarian 101% | OVCAR-5 ovarian 98.6% | OVCAR-4 ovarian 97.8% | SK-OV-3 ovarian 86.5% | IGROV1 ovarian 101% | OVCAR-3 ovarian 106% | HS 578T breast 102% | NCI/ADR-RES ovarian 95.7%

CCCCCCNC(=O)Oc1ccc(/C(=C(\C)c2ccc(OC)cc2)c2ccc(OCCN(C)C)cc2)cc1
inactive: SR leukemia 13.1% | RPMI-8226 leukemia 19.4% | OVCAR-8 ovarian 86.4% | OVCAR-5 ovarian 86.8% | OVCAR-4 ovarian 90.9% | SK-OV-3 ovarian 103% | IGROV1 ovarian 68.4% | OVCAR-3 ovarian 91.3% | HS 578T breast 83.2% | NCI/ADR-RES ovarian 74.8%

COc1ccc([C@H]2c3[nH]c4ccccc4c3C[C@@H]3C(=O)N(C4CCN(Cc5ccccc5)CC4)CC(=O)N23)c(OC)c1
inactive: SR leukemia 29.9% | RPMI-8226 leukemia 52.9% | OVCAR-8 ovarian 88.7% | OVCAR-5 ovarian 90% | OVCAR-4 ovarian 82.7% | SK-OV-3 ovarian 93% | IGROV1 ovarian 50.6% | OVCAR-3 ovarian 80.4% | HS 578T breast 82.3% | NCI/ADR-RES ovarian 68.3%

CCOc1c(C#N)c(Nc2ccc(S(N)(=O)=O)cc2)c(C#N)c2nnc(C)n12
inactive: SR leukemia 100% | RPMI-8226 leukemia 107% | OVCAR-8 ovarian 99.4% | OVCAR-5 ovarian 107% | OVCAR-4 ovarian 117% | SK-OV-3 ovarian 102% | IGROV1 ovarian 101% | OVCAR-3 ovarian 114% | HS 578T breast 102% | NCI/ADR-RES ovarian 105%

NS(=O)(=O)c1ccc(Nc2nc(N/N=C/c3ccc(F)cc3)nc(Nc3ccccc3)n2)cc1
inactive: SR leukemia 57.7% | RPMI-8226 leukemia 50.6% | OVCAR-8 ovarian 29.4% | OVCAR-5 ovarian 75.3% | OVCAR-4 ovarian 55.5% | SK-OV-3 ovarian 71.2% | IGROV1 ovarian 43.5% | OVCAR-3 ovarian 30.4% | HS 578T breast 40.6% | NCI/ADR-RES ovarian 95.6%

C=C(C)[C@@H]1CC[C@]2(C(=O)ON)CC[C@]3(C)[C@H](CC[C@@H]4[C@@]5(C)C/C(=C/c6ccc(Br)cc6)C(=O)C(C)(C)[C@@H]5CC[C@]43C)[C@@H]12
inactive: SR leukemia 76.2% | RPMI-8226 leukemia 62.2% | OVCAR-8 ovarian 68.7% | OVCAR-5 ovarian 86.5% | OVCAR-4 ovarian 75.5% | SK-OV-3 ovarian 98.6% | IGROV1 ovarian 90.4% | OVCAR-3 ovarian 78% | HS 578T breast 88.2% | NCI/ADR-RES ovarian 74.9%

COCCC[C@H]1O[C@@](O)([C@H](C)[C@@H]2CC(OC)C(O)/C=C(C)/C=C(C)/C=C(\C)C(OC3O[C@@H](C)[C@H](O)C(O)[C@@H]3O)C(C)/C=C(C)/C=C(OC)/C=C(\C)C(=O)O2)C(OC)C(O)[C@]1(C)O[C@H]1C[C@@H](O)[C@H](O[C@H]2C[C@](C)(O)[C@H](O)C(C)O2)C(C)O1 (stereo not given in full)
inactive: SR leukemia 113% | RPMI-8226 leukemia 27.5% | OVCAR-8 ovarian 41.9% | OVCAR-5 ovarian 78.9% | OVCAR-4 ovarian 19.7% | SK-OV-3 ovarian 61% | IGROV1 ovarian 88.1% | OVCAR-3 ovarian 74.9% | HS 578T breast 86.1% | NCI/ADR-RES ovarian 67.3%

O=C1[C@H]2Cc3c([nH]c4ccccc34)[C@@H](c3c(Cl)cccc3Cl)N2C(=O)CN1C1CCN(Cc2ccccc2)CC1
inactive: SR leukemia 32.7% | RPMI-8226 leukemia 60.3% | OVCAR-8 ovarian 74.5% | OVCAR-5 ovarian 107% | OVCAR-4 ovarian 83.9% | SK-OV-3 ovarian 115% | IGROV1 ovarian 70.3% | OVCAR-3 ovarian 109% | HS 578T breast 87.6% | NCI/ADR-RES ovarian 92.8%

CN(c1ccc(Br)cc1)S(=O)(=O)c1ccc(-c2cnc(C3CC3)o2)cc1
active: NCI/ADR-RES ovarian 2.5%
inactive: SR leukemia 34.4% | RPMI-8226 leukemia 15.9% | OVCAR-8 ovarian 33.2% | OVCAR-5 ovarian 46.7% | OVCAR-4 ovarian 70.1% | SK-OV-3 ovarian 73.7% | IGROV1 ovarian 29.9% | OVCAR-3 ovarian 23.7% | HS 578T breast 35.8%

CCNC(=O)Oc1ccc(/C(=C(/C)c2ccccc2)c2ccc(OCCN3CCCC3)cc2)cc1
inactive: SR leukemia 32.3% | RPMI-8226 leukemia 33% | OVCAR-8 ovarian 89.5% | OVCAR-5 ovarian 82.3% | OVCAR-4 ovarian 81.7% | SK-OV-3 ovarian 95.8% | IGROV1 ovarian 80.5% | OVCAR-3 ovarian 76.6% | HS 578T breast 78.4% | NCI/ADR-RES ovarian 76.3%

COc1cc(/C=N/n2cnc3oc(-c4ccccc4)cc3c2=N)cc(CN2CCOCC2)c1O
inactive: SR leukemia 32% | RPMI-8226 leukemia 27.5% | OVCAR-8 ovarian 60.4% | OVCAR-5 ovarian 84.2% | OVCAR-4 ovarian 72.6% | SK-OV-3 ovarian 68.4% | IGROV1 ovarian 21.7% | OVCAR-3 ovarian 108% | HS 578T breast 14.8% | NCI/ADR-RES ovarian 72.5%

O=C(Nc1cccc(Cl)c1)Nc1nc2ccc([N+](=O)[O-])cc2s1
active: SR leukemia 2.1% | RPMI-8226 leukemia 3.45% | OVCAR-8 ovarian 7.34% | OVCAR-4 ovarian 4.33% | SK-OV-3 ovarian -1.18% | OVCAR-3 ovarian 9.51% | HS 578T breast -5.35% | NCI/ADR-RES ovarian 2.96%
inactive: OVCAR-5 ovarian 26.5% | IGROV1 ovarian 14.8%

C#Cc1ccc(NC(=O)c2ccc(/C=C/C(=O)c3nccn3C)cc2)c(F)c1
active: SR leukemia 8.09% | RPMI-8226 leukemia -5.69%
inactive: OVCAR-8 ovarian 21.4% | OVCAR-5 ovarian 40.7% | OVCAR-4 ovarian 42.3% | SK-OV-3 ovarian 65.3% | IGROV1 ovarian 23.9% | OVCAR-3 ovarian 12.6% | HS 578T breast 51.4% | NCI/ADR-RES ovarian 10.8%

CC[C@@](C)(NC(=O)C(C)(C)NC(=O)[C@@H](NC(=O)[C@@H]1CCCN1C(=O)C(C)(C)NC(=O)[C@H](CC(C)C)NC(=O)CNC(=O)C(C)(C)NC(=O)[C@@H](NC(=O)C(C)(C)NC(=O)[C@H](CCC(N)=O)NC(=O)[C@H](C)NC(=O)C(C)(C)NC(=O)[C@H](C)NC(=O)C(C)(C)NC(=O)[C@@H]1CCCN1C(=O)C(C)(C)NC(C)=O)C(C)C)C(C)C)C(=O)N[C@@H](CCC(N)=O)C(=O)N[C@@H](CCC(N)=O)C(=O)N[C@H](CO)Cc1ccccc1
inactive: SR leukemia 22.2% [4.25 µM] | OVCAR-8 ovarian 94.5% [4.25 µM] | OVCAR-5 ovarian 44.9% [4.25 µM] | OVCAR-4 ovarian 59.2% [4.25 µM] | SK-OV-3 ovarian 31.3% [4.25 µM] | IGROV1 ovarian 42.6% [4.25 µM] | OVCAR-3 ovarian 14.6% [4.25 µM] | HS 578T breast 52.1% [4.25 µM] | NCI/ADR-RES ovarian 100% [4.25 µM]
active: RPMI-8226 leukemia -10.5% [4.25 µM]
